# Changes are numbered by the printed parent chain.
# How the values were obtained:
# Test in all cases: PBM; 200 nM protein, PBS
# Settings in all cases: dsDNA, one strand shown
# NKX2-6 [1] = molecular target: T1, NKX2-6 (Homo sapiens, UniProt A6NCS4 118-204)
# T1 sequence: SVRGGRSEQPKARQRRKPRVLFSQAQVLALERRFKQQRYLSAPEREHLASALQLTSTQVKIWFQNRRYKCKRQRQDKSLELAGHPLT
# NKX2-6 [2] = molecular target: T2, NKX2-6 (Homo sapiens, UniProt A6NCS4 118-204, F151L)
# T2 sequence: T1 sequence with F34L
# PITX2 = PITX2 (Homo sapiens, UniProt Q99697 72-157)
# NKX3-2 [3] = molecular target: NKX3-2 (Homo sapiens, UniProt P78367 192-278, P234S)
# NKX3-2 [4] = molecular target: NKX3-2 (Homo sapiens, UniProt P78367 192-278)
# PAX4 [5] = molecular target: T3, PAX4 (Homo sapiens, UniProt O43316 9-242, R200Q)
# T3 sequence: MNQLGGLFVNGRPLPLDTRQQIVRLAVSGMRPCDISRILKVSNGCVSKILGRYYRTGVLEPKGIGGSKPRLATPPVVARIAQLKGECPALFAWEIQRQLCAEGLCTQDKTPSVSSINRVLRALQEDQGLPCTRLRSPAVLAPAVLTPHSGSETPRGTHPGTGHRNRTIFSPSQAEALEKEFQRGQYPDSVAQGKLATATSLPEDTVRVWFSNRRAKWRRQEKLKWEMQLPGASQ
# PAX4 [6] = molecular target: T4, PAX4 (Homo sapiens, UniProt O43316 9-242, F177Y)
# T4 sequence: T3 sequence with F169Y, Q192R
# Sequence of NKX3-2 (Homo sapiens, UniProt P78367 192-278, P234S) (P78367 192-278 P234S): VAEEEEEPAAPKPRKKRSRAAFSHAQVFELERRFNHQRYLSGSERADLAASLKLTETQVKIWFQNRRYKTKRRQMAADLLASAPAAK
# Sequence of NKX3-2 (Homo sapiens, UniProt P78367 192-278) (P78367 192-278): as the sequence (P78367 192-278 P234S) above, with S43P counted along it
sequence,measurement,setting,value
CCCGGAAA,binding signal,NKX2-6 [1],"9.48 upbm affinity estimate (log intensity, higher = more binding, comparable within an allelic series)"
same,binding signal,NKX2-6 [2],"9.48 upbm affinity estimate (log intensity, higher = more binding, comparable within an allelic series)"
CCATTCAC,binding signal,PITX2,"8.31 upbm affinity estimate (log intensity, higher = more binding, comparable within an allelic series)"
AGCCCTCA,binding signal,NKX2-6 [1],"11.1 upbm affinity estimate (log intensity, higher = more binding, comparable within an allelic series)"
same,binding signal,NKX2-6 [2],"9.52 upbm affinity estimate (log intensity, higher = more binding, comparable within an allelic series)"
same,binding signal,NKX3-2 [3],"11.5 upbm affinity estimate (log intensity, higher = more binding, comparable within an allelic series)"
same,binding signal,NKX3-2 [4],"11.6 upbm affinity estimate (log intensity, higher = more binding, comparable within an allelic series)"
GCAGTCGC,binding signal,PITX2,"7.82 upbm affinity estimate (log intensity, higher = more binding, comparable within an allelic series)"
CCGGCACC,binding signal,NKX2-6 [1],"9.34 upbm affinity estimate (log intensity, higher = more binding, comparable within an allelic series)"
same,binding signal,NKX2-6 [2],"9.34 upbm affinity estimate (log intensity, higher = more binding, comparable within an allelic series)"
CCTTAAGA,binding signal,NKX2-6 [1],"12.4 upbm affinity estimate (log intensity, higher = more binding, comparable within an allelic series)"
same,binding signal,NKX2-6 [2],"10.1 upbm affinity estimate (log intensity, higher = more binding, comparable within an allelic series)"
TGGTACCA,binding signal,NKX2-6 [1],"9.64 upbm affinity estimate (log intensity, higher = more binding, comparable within an allelic series)"
same,binding signal,NKX2-6 [2],"9.28 upbm affinity estimate (log intensity, higher = more binding, comparable within an allelic series)"
GTAAATTA,binding signal,PAX4 [5],"11.9 upbm affinity estimate (log intensity, higher = more binding, comparable within an allelic series)"
same,binding signal,PAX4 [6],"11 upbm affinity estimate (log intensity, higher = more binding, comparable within an allelic series)"
TAAGAAGA,binding signal,NKX2-6 [1],"11.5 upbm affinity estimate (log intensity, higher = more binding, comparable within an allelic series)"
same,binding signal,NKX2-6 [2],"9.88 upbm affinity estimate (log intensity, higher = more binding, comparable within an allelic series)"
ACCCAGGC,binding signal,NKX2-6 [1],"8.77 upbm affinity estimate (log intensity, higher = more binding, comparable within an allelic series)"
same,binding signal,NKX2-6 [2],"9.31 upbm affinity estimate (log intensity, higher = more binding, comparable within an allelic series)"
AGTATGTA,binding signal,NKX2-6 [1],"11.6 upbm affinity estimate (log intensity, higher = more binding, comparable within an allelic series)"
same,binding signal,NKX2-6 [2],"9.91 upbm affinity estimate (log intensity, higher = more binding, comparable within an allelic series)"
CCGGGAAC,binding signal,NKX2-6 [1],"9.33 upbm affinity estimate (log intensity, higher = more binding, comparable within an allelic series)"
same,binding signal,NKX2-6 [2],"9.31 upbm affinity estimate (log intensity, higher = more binding, comparable within an allelic series)"
same,binding signal,NKX3-2 [3],"10.5 upbm affinity estimate (log intensity, higher = more binding, comparable within an allelic series)"
same,binding signal,NKX3-2 [4],"10.5 upbm affinity estimate (log intensity, higher = more binding, comparable within an allelic series)"
AGTTGCTG,binding signal,NKX2-6 [1],"9.45 upbm affinity estimate (log intensity, higher = more binding, comparable within an allelic series)"
same,binding signal,NKX2-6 [2],"9.39 upbm affinity estimate (log intensity, higher = more binding, comparable within an allelic series)"
same,binding signal,NKX3-2 [3],"10.7 upbm affinity estimate (log intensity, higher = more binding, comparable within an allelic series)"
same,binding signal,NKX3-2 [4],"10.6 upbm affinity estimate (log intensity, higher = more binding, comparable within an allelic series)"
AAGTACTG,binding signal,NKX2-6 [1],"12.7 upbm affinity estimate (log intensity, higher = more binding, comparable within an allelic series)"
same,binding signal,NKX2-6 [2],"10.3 upbm affinity estimate (log intensity, higher = more binding, comparable within an allelic series)"
CAGGCACA,binding signal,NKX2-6 [1],"9.47 upbm affinity estimate (log intensity, higher = more binding, comparable within an allelic series)"
same,binding signal,NKX2-6 [2],"9.38 upbm affinity estimate (log intensity, higher = more binding, comparable within an allelic series)"
AGTGCCAC,binding signal,NKX2-6 [1],"11.6 upbm affinity estimate (log intensity, higher = more binding, comparable within an allelic series)"
same,binding signal,NKX2-6 [2],"9.9 upbm affinity estimate (log intensity, higher = more binding, comparable within an allelic series)"
CCCGTTCG,binding signal,NKX2-6 [1],"9.17 upbm affinity estimate (log intensity, higher = more binding, comparable within an allelic series)"
same,binding signal,NKX2-6 [2],"9.43 upbm affinity estimate (log intensity, higher = more binding, comparable within an allelic series)"
same,binding signal,NKX3-2 [3],"10.5 upbm affinity estimate (log intensity, higher = more binding, comparable within an allelic series)"
same,binding signal,NKX3-2 [4],"10.5 upbm affinity estimate (log intensity, higher = more binding, comparable within an allelic series)"
CTCCCCGA,binding signal,PITX2,"8.1 upbm affinity estimate (log intensity, higher = more binding, comparable within an allelic series)"
CCGCGCGG,binding signal,NKX2-6 [1],"9.66 upbm affinity estimate (log intensity, higher = more binding, comparable within an allelic series)"
same,binding signal,NKX2-6 [2],"9.56 upbm affinity estimate (log intensity, higher = more binding, comparable within an allelic series)"
CCGCGCAC,binding signal,NKX2-6 [1],"9.44 upbm affinity estimate (log intensity, higher = more binding, comparable within an allelic series)"
same,binding signal,NKX2-6 [2],"9.51 upbm affinity estimate (log intensity, higher = more binding, comparable within an allelic series)"
AACCGGAG,binding signal,NKX2-6 [1],"9.55 upbm affinity estimate (log intensity, higher = more binding, comparable within an allelic series)"
same,binding signal,NKX2-6 [2],"9.32 upbm affinity estimate (log intensity, higher = more binding, comparable within an allelic series)"
GCTAAGTA,binding signal,NKX2-6 [1],"12.9 upbm affinity estimate (log intensity, higher = more binding, comparable within an allelic series)"
same,binding signal,NKX2-6 [2],"10.4 upbm affinity estimate (log intensity, higher = more binding, comparable within an allelic series)"
GCATCGGC,binding signal,NKX2-6 [1],"9.23 upbm affinity estimate (log intensity, higher = more binding, comparable within an allelic series)"
same,binding signal,NKX2-6 [2],"9.43 upbm affinity estimate (log intensity, higher = more binding, comparable within an allelic series)"
AGACGGCC,binding signal,NKX2-6 [1],"9.28 upbm affinity estimate (log intensity, higher = more binding, comparable within an allelic series)"
same,binding signal,NKX2-6 [2],"9.16 upbm affinity estimate (log intensity, higher = more binding, comparable within an allelic series)"
CTCTCATC,binding signal,NKX2-6 [1],"11.6 upbm affinity estimate (log intensity, higher = more binding, comparable within an allelic series)"
same,binding signal,NKX2-6 [2],"9.79 upbm affinity estimate (log intensity, higher = more binding, comparable within an allelic series)"
same,binding signal,NKX3-2 [3],"11.7 upbm affinity estimate (log intensity, higher = more binding, comparable within an allelic series)"
same,binding signal,NKX3-2 [4],"11.9 upbm affinity estimate (log intensity, higher = more binding, comparable within an allelic series)"
GCCGATCC,binding signal,NKX2-6 [1],"9.45 upbm affinity estimate (log intensity, higher = more binding, comparable within an allelic series)"
same,binding signal,NKX2-6 [2],"9.3 upbm affinity estimate (log intensity, higher = more binding, comparable within an allelic series)"
